Screens from PubChem BioAssay.
PTK2B oligo ant: antagonists of Pyk2 self-association, primary screen, Q293 cells, FERM NanoBiT luminescence, HTS; Protein-tyrosine kinase 2-beta (Homo sapiens), Q14289; hit rate 0.83% among 99,000; AID 1347419, 2020; hits give low values; z-score (the deposit names both 25 µM and 10 µM);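 active means Z-score of -3 or lower, scaled per plate to the spread of control and sample wells; inactive means z-score above -3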;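 further: negative z-score means lost luminescence so less FERM oligomerization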
M1 agonist: M1 muscarinic receptor agonists, primary screen, CHO-M1 cells, Fluo-4 calcium, agonist mode; hit rate 3% among 64,000; Fluo-4 calcium fluorescence; hits give high values; AID 626, 2007; B-score at 10 µM;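 active means fluorescence rise, raw or as B-score row- and column-corrected plate score, outside the 99.7% band of its plate's samples, either direction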
Cav32 inh: Cav3.2 calcium influx blockers – cell-based, Fluo-4 calcium fluorescence, FDSS, MLSMR library, primary screen. hit rate 4% among 100,000. Voltage-dependent T-type calcium channel subunit alpha-1H (Homo sapiens), O95180. AID 449739, 2010. B-score at 10 µM. Cav3.2-expressing cells; hits give low values;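 active means single-dose well whose peak fluorescence ratio is a statistical outlier from its plate by either plate-standardised score or position-corrected B-score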
M1 antagonist: antagonists of rat M1 muscarinic receptor; CHO-M1 cells, Fluo-4 calcium, ACh EC80 antagonist mode; hits give low values; B-score at 10 µM; hit rate 3.4% among 64,000; AID 628, 2007;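 active means calcium fluorescence response, raw or row-and-column corrected B-score, differing from the plate sample mean either way at a set confidence level, mostly lower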
M1 ag confirm: rat M1 muscarinic receptor agonists, confirmation, CHO-M1 cells, Fluo-4 calcium, duplicate retest | shares compounds with M1 agonist | Fluo-4 calcium fluorescence, agonist mode; actives lie on both sides | fluorescence change (max-min) at 10 µM | hit rate 19% among 1,700 | AID 1488, 2009;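 active means fluorescence change differs from the solvent-only DMSO control mean at a set confidence level in both duplicate runs; inconclusive means differs from solvent-only control mean in just one of two runs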;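 further: an EC20 dose of acetylcholine follows compound addition during the same imaging run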
M4 agonist ctr: agonist activity at rat M4 receptor, confirmation, counter-screen for M1 allosteric modulator project, cell-based, agonist mode | shares compounds with M1 agonist | CHO M4/Gqi5 cells, Fluo-4 calcium fluorescence; actives lie on both sides | fluorescence change (max-min) at 10 µM | hit rate 9% among 1,700;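 active means fluorescence change differing from the plate's solvent-only control wells at 99.7% confidence in both duplicates, whether higher or lower; inconclusive means differs from solvent controls in only one of two duplicates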
Target sequence (P08485 whole entry, looked up): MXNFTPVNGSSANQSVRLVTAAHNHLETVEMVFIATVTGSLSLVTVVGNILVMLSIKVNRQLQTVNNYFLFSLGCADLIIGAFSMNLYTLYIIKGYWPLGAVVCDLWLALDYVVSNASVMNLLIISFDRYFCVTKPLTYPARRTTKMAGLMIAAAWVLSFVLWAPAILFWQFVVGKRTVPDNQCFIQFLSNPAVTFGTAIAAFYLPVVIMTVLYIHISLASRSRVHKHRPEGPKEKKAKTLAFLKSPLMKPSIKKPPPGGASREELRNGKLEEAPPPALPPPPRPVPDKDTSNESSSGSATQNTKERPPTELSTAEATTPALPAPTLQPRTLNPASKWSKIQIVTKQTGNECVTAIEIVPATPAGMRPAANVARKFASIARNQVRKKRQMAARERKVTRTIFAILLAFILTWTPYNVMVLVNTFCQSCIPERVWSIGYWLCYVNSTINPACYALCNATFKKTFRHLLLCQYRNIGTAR
Large screens that a line does not name were inactive (follow-up assays come after a bar, where shown). Shown are actives, neighbours in structure and some others; about 7.1% of the full set was active somewhere.

C1CN(c2nc3nonc3n3nnnc23)CCO1	none
CC(=O)c1cccc(-n2nnnc2SCC(=O)Nc2cccc(NC(=O)c3ccco3)c2)c1	M1 agonist 3.6 | M1 ag confirm inactive | M4 agonist ctr inconclusive
O=C(Nc1cccc(-c2cnc3ccccc3n2)c1)c1ccco1	M1 agonist 4.3 | M1 ag confirm inconclusive | M4 agonist ctr inactive
COc1ccc(N(CC(=O)NC2CCCC2)C(=O)Cn2nnc(-c3ccc(C)cc3)n2)cc1OC	M1 agonist 13 | M1 ag confirm inconclusive | M4 agonist ctr inactive
O=C1c2ccccc2-c2onc3ccc(NCc4ccco4)c1c23	M1 agonist 183, Cav32 inh -4.1 | M1 ag confirm 624 | M4 agonist ctr 1149
COCCn1c(SCC(=O)N(C(C)C)C(C)C)nnc1-c1cc2ccccc2cc1O	none
CC1(C)c2[nH]c3ccccc3c2C[C@@H]2C(=O)N(Cc3ccco3)C(=O)N21	none (no result: PTK2B oligo ant, M1 agonist, M1 antagonist)
CC1=C(C#N)C(=O)OC(C)(C)C1	M1 agonist 15 | M1 ag confirm inactive | M4 agonist ctr inactive
COc1ccc(S(=O)(=O)NCCCCNS(=O)(=O)c2ccc(OC)cc2)cc1	M1 agonist -4.2 (no result: Cav32 inh) | M1 ag confirm inactive | M4 agonist ctr inactive
Cn1c(CO)cnc1SCc1ccc(Cl)cc1	none (no result: M1 agonist, M1 antagonist)
CCOc1ncccc1C(=O)Nc1cccc(C(=O)Nc2cccc(S(=O)(=O)CCO)c2)c1	M1 agonist 10 | M1 ag confirm inactive | M4 agonist ctr inactive
C=CCn1c(=O)c2ccccc2n2c(SCc3nc(N)nc(Nc4ccccc4C)n3)nnc12	M1 agonist 4 | M1 ag confirm inconclusive | M4 agonist ctr inactive
Cn1c(=O)c2c(SCc3c(F)cccc3Cl)nc(CC(C)(C)C)nc2n(C)c1=O	none (no result: PTK2B oligo ant, M1 agonist, M1 antagonist)
C[C@H]1CCC[C@]2(O[C@H](CCO)C[C@@H](O)[C@@H]2O)O1	none (no result: PTK2B oligo ant, M1 agonist, M1 antagonist)
OCC#CCSc1nnc(-c2ccncc2)o1	none
O=C(Nc1cccc(-c2nc3ccccc3[nH]2)c1)c1cccc(NC(=O)c2ccco2)c1	M1 agonist 5.1 | M1 ag confirm inactive | M4 agonist ctr inactive
Cc1ccc(S(=O)(=O)N2CCC(C(=O)N[C@@H](Cc3ccccc3)C(=O)O)CC2)cc1	M1 agonist 1.6 | M1 ag confirm inactive | M4 agonist ctr inconclusive
O=C(NCC1CCCO1)C1CC(c2ccc(Cl)c(Cl)c2)=NO1 (centres undefined)	none
NC(=O)c1ccsc1NC(=O)c1ccc(S(=O)(=O)N2CCCCC2)cc1	M1 agonist 3.1 (no result: PTK2B oligo ant, Cav32 inh) | M1 ag confirm inconclusive | M4 agonist ctr inactive
O=C(CCCCCn1c(=S)[nH]c2cc3c(cc2c1=O)OCO3)N1CCN(C2CCCCC2)CC1	M1 agonist 2.1, M1 antagonist -5.1 (no result: Cav32 inh) | M1 ag confirm inactive | M4 agonist ctr inconclusive
COC(=O)CCN(C(=O)C12CC3CC(CC(C3)C1)C2)c1ccccn1	none (no result: M1 agonist, M1 antagonist)
Cc1ccc(NC(=O)CS(=O)(=O)c2c[nH]c3ccccc23)c(C)c1	none
CCOC(=O)N1CCN(C(=O)CSc2nnc(-c3ccc(C)c(C)c3)o2)CC1	none (no result: PTK2B oligo ant)
CCOc1ccc2nc(N3CCCC(C(=O)NCCCN4CCOCC4)C3)sc2c1 (centres undefined)	M1 agonist 2.1 (no result: PTK2B oligo ant) | M1 ag confirm inactive | M4 agonist ctr inactive
Cc1ccc(-c2noc(CN(C(=O)CCN3C(=O)c4ccccc4C3=O)C(C)C)n2)cc1	none
CCCCN(CCCC)C(=O)CSc1nnc(-c2cc(OC)c(OC)c(OC)c2)o1	M1 agonist 4.4 | M1 ag confirm inconclusive | M4 agonist ctr inconclusive
COc1ccc(CNC(=O)c2cc3c(C)nc4ccccc4c3o2)c(OC)c1	M1 agonist 4.9 (no result: PTK2B oligo ant) | M1 ag confirm inactive | M4 agonist ctr inactive
N#Cc1c(-c2cccs2)cc(-c2cccnc2)nc1N	M1 agonist 2.8 | M1 ag confirm inconclusive | M4 agonist ctr inactive
C/C=C/C(=O)Nc1cccc(C2=NOC3(C2)C[C@@H](C(N)=O)N(C(=O)C(c2ccccc2)c2ccccc2)C3)c1 (some centres undefined)	none (no result: PTK2B oligo ant, M1 agonist, M1 antagonist)
CCOc1ccc2noc3c2c1C(=O)c1ccccc1-3	M1 agonist 397, Cav32 inh -5.7, M1 antagonist -9.6 | M1 ag confirm 3216 | M4 agonist ctr 2874
O=C1C2C3CCCC3=C3CCCC3C2C(=O)N1c1ccc(Cl)cc1 (centres undefined)	M1 agonist 4.2 (no result: Cav32 inh) | M1 ag confirm inconclusive | M4 agonist ctr inactive
O=C(Nc1cccc(-c2cn3cccnc3n2)c1)c1ccc2c(c1)OCO2	M1 agonist 3 | M1 ag confirm inconclusive | M4 agonist ctr inconclusive
Cc1cc(C)cc(SCc2noc(C(=O)NCCN(C)C)c2C(=O)NCCN(C)C)c1	none (no result: PTK2B oligo ant, M1 agonist, M1 antagonist)
COCCn1nnnc1C(C(C)C)N(Cc1cccnc1)Cc1cc2cc(OC)ccc2[nH]c1=O (centres undefined)	none (no result: Cav32 inh)
Cc1cccc(N2CCN(C(=O)C3CCN(c4nnc(-n5cccc5)s4)CC3)CC2C)c1 (centres undefined)	M1 agonist 16 (no result: PTK2B oligo ant) | M1 ag confirm inconclusive | M4 agonist ctr inactive
CCn1cc(C(=O)NC2CCCC2)c(=O)c2cc(S(=O)(=O)N3CCOCC3)ccc21	none (no result: PTK2B oligo ant, Cav32 inh)
CCN1C(=O)/C(=C2/SC(C)=C(C)N2CC)SC1=S	M1 agonist 3.2 | M1 ag confirm inactive | M4 agonist ctr inactive
Cc1ccc(S(=O)(=O)N(C)CC(=O)N2CCCc3ccccc32)cc1	none
Cc1cc(Cl)ccc1OCC(=O)OC(C)C(=O)N(C)C (centres undefined)	none
CN1C[C@@H]2C(c3ccc(Cl)nc3)C3(c4ccccc4)CC2(C3)[C@H]1c1ccccc1 (some centres undefined)	none (no result: PTK2B oligo ant, M1 agonist, M1 antagonist)
COc1ccc(CNS(=O)(=O)c2ccc(OC)cc2)cc1	none
COc1ccc(N2CCN(C(=O)C(C)(C)Oc3ccc(Cl)cc3)CC2)cc1	none (no result: PTK2B oligo ant)
CCc1ccc(-c2nc(CSCC(=O)N3CCN(c4ccccn4)CC3)c(C)o2)cc1	M1 agonist 4.6, Cav32 inh -6.8 | M1 ag confirm inactive | M4 agonist ctr inconclusive
N#CC(c1nc2ccccc2nc1N1CCCC1)S(=O)(=O)c1ccccc1 (centres undefined)	M1 agonist 4 | M1 ag confirm inactive | M4 agonist ctr inactive
Nc1c(C(=O)NCC2CCCO2)c2nc3ccccc3nc2n1-c1ccccc1 (centres undefined)	M1 agonist 11, Cav32 inh -5.6 | M1 ag confirm inconclusive | M4 agonist ctr inactive
CCc1nc(OCCN(CC)CC)c2oc3ccccc3c2n1	none
Cc1ccc(C(=O)Nc2ccc3nccnc3c2)cc1	none (no result: M1 agonist, M1 antagonist)
O=C(C1CCN(c2nnc(-n3cccc3)s2)CC1)N1CCN(Cc2ccc3c(c2)OCO3)CC1	M1 agonist -2.6 (no result: PTK2B oligo ant) | M1 ag confirm inactive | M4 agonist ctr inactive
CC1CCN(c2ccc(C(=O)O)cc2NS(=O)(=O)c2ccc(Br)cc2)CC1	none (no result: M1 agonist, Cav32 inh, M1 antagonist)
CCOC(=O)C1CCCN(C(=O)Cc2c(C(=O)O)[nH]c3ccccc23)C1 (centres undefined)	M1 agonist 4.6 | M1 ag confirm inactive | M4 agonist ctr inactive
